Results taken from PubChem BioAssay AID1445 (SRMLSC, 2008).
About 910 (0.41%) of roughly 220,000 compounds were called active.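 The calls were made as follows: active = primary inhibition above the hit cutoff, then over 50% inhibition at one or more dose response concentrations (cut at about 23% in these data, passing the limit was not always enough); inconclusive = conflicting primary data, or primary hits not chosen for dose response; inactive = low primary inhibition, or under 50% at every dose.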 The list comes from a sample in which actives are over-represented; it also holds similar structures and randomly drawn compounds. Entries with a potency or affinity are not part of this list.

target: Aminopeptidase N (Plasmodium falciparum (isolate 3D7)) (UniProt O96935); assay: malaria alanyl aminopeptidase activity blockers – biochemical, fluorogenic H-Leu-NHMec substrate, 1536-well (AID 1445); details: recombinant M1AAP, H-Leu-NHMec fluorogenic kinetic assay; at 30 µM, active compounds read high unless noted;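 also: plate controls were DMSO full reaction for no effect and no enzyme background for full effect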
Sequence (O96935 whole entry, looked up): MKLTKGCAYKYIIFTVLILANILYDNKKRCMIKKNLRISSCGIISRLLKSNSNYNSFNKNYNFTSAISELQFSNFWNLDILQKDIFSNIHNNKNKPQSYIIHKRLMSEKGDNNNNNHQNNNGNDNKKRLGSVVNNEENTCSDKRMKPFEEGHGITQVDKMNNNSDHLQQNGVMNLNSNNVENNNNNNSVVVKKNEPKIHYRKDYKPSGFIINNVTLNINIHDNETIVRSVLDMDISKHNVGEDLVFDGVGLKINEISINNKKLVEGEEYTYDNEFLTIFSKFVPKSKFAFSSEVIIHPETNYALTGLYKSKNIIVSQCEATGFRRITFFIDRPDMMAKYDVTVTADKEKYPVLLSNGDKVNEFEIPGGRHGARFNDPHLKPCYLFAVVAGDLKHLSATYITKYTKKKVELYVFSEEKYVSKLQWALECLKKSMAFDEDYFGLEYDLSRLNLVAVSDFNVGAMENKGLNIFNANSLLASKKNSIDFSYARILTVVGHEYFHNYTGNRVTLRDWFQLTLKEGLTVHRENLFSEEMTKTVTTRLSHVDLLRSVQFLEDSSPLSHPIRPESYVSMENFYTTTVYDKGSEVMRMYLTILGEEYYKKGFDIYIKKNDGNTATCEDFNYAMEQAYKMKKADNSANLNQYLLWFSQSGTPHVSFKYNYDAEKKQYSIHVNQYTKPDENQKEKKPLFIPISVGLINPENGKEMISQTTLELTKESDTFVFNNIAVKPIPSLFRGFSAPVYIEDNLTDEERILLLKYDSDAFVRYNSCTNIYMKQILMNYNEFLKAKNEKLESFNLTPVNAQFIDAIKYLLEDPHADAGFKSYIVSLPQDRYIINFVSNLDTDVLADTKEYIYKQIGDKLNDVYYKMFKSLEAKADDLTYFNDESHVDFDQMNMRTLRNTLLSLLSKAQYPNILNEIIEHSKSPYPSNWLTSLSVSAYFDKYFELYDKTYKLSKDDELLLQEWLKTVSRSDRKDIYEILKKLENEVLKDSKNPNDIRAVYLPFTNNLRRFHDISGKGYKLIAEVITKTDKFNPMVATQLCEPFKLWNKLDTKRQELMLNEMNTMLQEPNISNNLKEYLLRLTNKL

inhibition, active:
Cc1ccc2nc(N3C(=O)C(O)=C(C(=O)c4ccco4)C3c3cccs3)sc2c1 (stereo unspecified) 27.4%
Cc1ccc2c(c1)-c1c(cnn1CC(=O)NC(C)CCc1ccco1)CO2 (stereo unspecified) 25.2%
COC(=O)c1ccc(-n2nnnc2SC)cc1 26.3%

inhibition, inactive:
O=C(CSc1nc2c(c(=O)[nH]1)CCCC2)Nc1ccc(Cl)cc1F -2.08%
CC(=O)Nc1ccc(OCC(O)Cn2c(CO)nc3ccccc32)cc1 (stereo unspecified) 6.49%
O=C(NN1C(=O)C2C3C=CC(O3)C2C1=O)c1cccc(O)c1 (stereo unspecified) 6.69%
CC(C)CC(N=Cc1c(O)c2ccccc2oc1=O)C(=O)O (stereo unspecified) 16.5%
N=C1/C(=C\c2ccc(-c3ccc(C(=O)O)cc3)o2)C(=O)N=C2SC=C(c3ccccc3)N12 8.48%
CSCC[C@@H](C(=O)NCc1cccs1)N1Cc2ccccc2C1=O 6.93%
Cc1cc(NC(=O)c2ccc(N3CCCC3)c([N+](=O)[O-])c2)no1 -2.39%
O=C(Cc1ccc(S(=O)(=O)N2CCOCC2)s1)NCC1CCCCC1 3.48%
COc1ccc(N2CCN(C(=O)CN3C(=O)C4CC=CCC4C3=O)CC2)cc1 (stereo unspecified) -0.46%
CCOC(=O)c1cc(-c2ccc(/C=N\n3cnnc3)o2)ccc1Cl 3.07%
O=C(Nc1ccccc1Oc1ccccc1)c1cccc([N+](=O)[O-])c1 6.7%
O=C(NNc1c(Cl)cc(Cl)cc1Cl)c1cccc([N+](=O)[O-])c1 0.41%
CCCc1[nH]nc2c1C1(CCN(C(=O)OCc3ccccc3)CC1)C(C#N)=C(N)O2 3.73%
COc1cc(N2CN=c3s/c(=C\c4ccccn4)c(=O)n3C2)cc(OC)c1OC 5.01%
Cc1ccc(-c2nc(N=Nc3ccc(O)cc3)n[nH]2)cc1 15.9%
COC(=O)CN1C(=O)C2(C(C#N)=C(N)Oc3c2c(C)nn3-c2ccccc2)c2ccccc21 (stereo unspecified) 4.95%
COC(=O)c1c(-c2ccc3ccccc3c2)csc1NC(=O)Cc1ccc(OC)c(OC)c1 -5.43%
COc1cc(/C=N/NC(=O)c2cccnc2)ccc1OCC(=O)Nc1c(C)cc(C)cc1C 5.36%
COc1ccccc1N(C)S(=O)(=O)c1ccc(C(=O)OCC(=O)NCc2ccco2)cc1 -0.82%
CC1CCCCN1S(=O)(=O)c1cnc(Cl)c(Br)c1 (stereo unspecified) -7.81%
NC(=O)N/N=C/c1ccccc1OC(=O)c1ccccc1Br 0.59%
CCN(CC)C(=O)c1ccc(-c2cccs2)s1 2.09%
Nc1ccnn1Cc1ccc(Br)s1 14.7%
N/C(=N\OC(=O)CCCOc1ccccc1)c1ccc([N+](=O)[O-])cc1 6.54%
COc1ccc(Cl)cc1NC(=S)N1CCN(S(C)(=O)=O)CC1 5.32%
CC1(C)CC(=O)C(C=NCCN2CCN(C(=S)NC3CCCCC3)CC2)=C(O)C1 -1.18%
NC(=O)c1nnsc1Sc1c(C(N)=O)nnn1-c1cccc(N)c1 4.16%
CC(=O)Oc1c(-c2ccco2)oc2ccccc2c1=O 30.4%
Cc1nc(SCC(=O)N2c3ccccc3Sc3ccccc32)n[nH]1 4.61%
CC1CCCCN1C(=S)NC(=O)c1cccs1 (stereo unspecified) 13.7%
O=C1CC(c2cccs2)c2ccc3ccccc3c2N1 (stereo unspecified) 0.72%
NC(=O)CSc1nnc(-c2cccs2)n1Cc1ccco1 8.05%
COc1ccc(/C=C/C(=O)Nc2sc(Cc3ccccc3)c(C)c2C(N)=O)cc1 10.2%
O=S(=O)(Nc1nc2ccc(S(=O)(=O)N3CCCCC3)cc2s1)c1ccccc1 23.2%
COC(=O)C1=C(N)Oc2cc(C)n(C)c(=O)c2C1c1ccc(Cl)cc1 (stereo unspecified) -1.12%
O=C(C1CCC1)N1CCN(Cc2ccccc2)CC1 7.01%
N#Cc1nc(COc2ccc(-c3ccccc3)cc2)oc1NCCCN1CCOCC1 -3.18%
O=C(CSc1nnc(-c2cc3ccccc3cc2O)n1Cc1ccco1)N1CCc2ccccc2C1 10.2%
O=C1NC(=S)N/C1=C\c1cccc([N+](=O)[O-])c1 -1.35%
Cc1c(NC(=O)C(C)OC(=O)/C=C/c2ccccc2)c(=O)n(-c2ccccc2)n1C (stereo unspecified) -2.48%
CCOC(=O)C1=C(c2ccccc2)Nc2ncnn2C1c1ccc(OC)c(OC)c1OC (stereo unspecified) -1.38%
COc1ccccc1NS(=O)(=O)c1cc(NC(=O)c2cccs2)ccc1N1CCOCC1 3.5%
CC(C)N(CCc1ccncc1)C(=O)Nc1ccc(Cl)c(Cl)c1 -5.52%
CCOC(=O)C/C(C)=N\Nc1nc(-c2ccccc2)cs1 1.35%
CCOC(=O)c1ccc2[nH]c3c(c2c1)CCCC3O (stereo unspecified) 0.31%
C=CCn1c(C(CC)CC(C)(C)O)n[nH]c1=S (stereo unspecified) -5.97%
O=C(Cn1nc2ccccc2n1)N/N=C/c1cc([N+](=O)[O-])ccc1O 37.9%
O=C(Cc1c(C(=O)O)[nH]c2ccc(Cl)cc12)Nc1ccc2c(c1)OCCO2 4.87%
CN1CCN(Cc2c(O)c(Cl)cc3c(-c4ccccc4)cc(=O)oc23)CC1 19.7%
Cc1nn(C(=O)N2CCCCC2)c(C)c1CN1C(=O)c2ccccc2C1=O -0.2%
NC(=O)N/N=C/c1cc(Br)ccc1OC(=O)c1ccccc1 6.38%
NC(=O)Cn1c(-c2nonc2N)nc2ccccc21 2.36%
Cn1c(C(O)C(O)c2ccccc2)nc2ccccc21 (stereo unspecified) -1.04%
COc1ccc(OC)c(S(=O)(=O)N2CCC(C(=O)NCCc3ccc(OC)c(OC)c3)CC2)c1 -4.37%
O=C(Nc1ccc2c(c1)OCO2)C1CCCN(S(=O)(=O)c2cccs2)C1 (stereo unspecified) 13.9%
CC(C)c1ccc2oc(-c3ccc(N)cc3)nc2c1 4.91%
O=C(O)COc1ccccc1/C=N/NC(=O)CSc1nnc(SCc2cccc3ccccc23)s1 11.9%
O=C(Cc1cccs1)Nc1nnc(-c2ccc(F)cc2)s1 -2.11%
